Results: the supplement of paper PMC12340641
Counter-ions that a name gives are not always drawn.

What was measured:
[1] = target: IKZF1 (dCK*-IKZF1 fusion in HEK293FT) (UniProt Q13422); assay: inhibition of IKZF1 HTRF signal (DMSO = 0%, pomalidomide 10 uM = 100%); higher = lower IKZF1 protein level; conditions: compound concentration: 5 uM, overnight (~20 h)
In short: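 Percent inhibition of IKZF1 signal was calculated per plate with vehicle and a reference degrader as anchors. The anchors were 0% for vehicle and 100% for the degrader, applied to background-subtracted 665/620 nm time-resolved FRET ratios from a commercial HTRF total-IKZF1 kit. Signal came from HEK293FT cells stably expressing an IKZF1 fusion, treated overnight at 37 °C with 5 μM compound in single wells of 384-well plates.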

HEK293FT dCK*-only = assay: relative growth in counter assay (no AraC = 100%, AraC + DMSO = 0%); higher = more growth rescue independent of IKZF1; conditions: compound concentration: 5 uM; AraC concentration: 0.3 uM; overnight pretreatment + 4 days AraC
In short: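 Nuclei were counted by imaging after Hoechst 33342 staining on day 5, in HEK293FT cells (300/well, 384-well) expressing only an engineered kinase construct. Compound at 5 μM went in 2 h after seeding, followed after overnight at 37 °C by a nucleoside suicide substrate at 0.3 μM plus medium for 4 days. Per plate, wells lacking suicide substrate defined 100% and those with substrate plus vehicle defined 0%.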

HEK293FT dCK*-IKZF1 = assay: relative growth recovery (pomalidomide 10 uM = 100%, DMSO = 0%); higher = more growth rescue (IKZF1 fusion degradation); conditions: compound concentration: 5 uM; AraC concentration: 0.3 uM; overnight pretreatment + 4 days AraC
In short: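 HEK293FT cells stably expressing a dCK*-IKZF1 fusion (300/well, 384-well) received 5 μM compound 2 h after seeding. After overnight at 37 °C they received a nucleoside suicide substrate at 0.3 μM plus medium for 4 days. On day 5, Hoechst 33342-stained nuclei were counted by whole-well imaging. Growth recovery was normalised per plate to a reference degrader (100%) and vehicle (0%); values are means of duplicates run on different days.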

Chain of IKZF1 (dCK*-IKZF1 fusion in HEK293FT) (Q13422 whole entry, looked up, the tested form may be a part): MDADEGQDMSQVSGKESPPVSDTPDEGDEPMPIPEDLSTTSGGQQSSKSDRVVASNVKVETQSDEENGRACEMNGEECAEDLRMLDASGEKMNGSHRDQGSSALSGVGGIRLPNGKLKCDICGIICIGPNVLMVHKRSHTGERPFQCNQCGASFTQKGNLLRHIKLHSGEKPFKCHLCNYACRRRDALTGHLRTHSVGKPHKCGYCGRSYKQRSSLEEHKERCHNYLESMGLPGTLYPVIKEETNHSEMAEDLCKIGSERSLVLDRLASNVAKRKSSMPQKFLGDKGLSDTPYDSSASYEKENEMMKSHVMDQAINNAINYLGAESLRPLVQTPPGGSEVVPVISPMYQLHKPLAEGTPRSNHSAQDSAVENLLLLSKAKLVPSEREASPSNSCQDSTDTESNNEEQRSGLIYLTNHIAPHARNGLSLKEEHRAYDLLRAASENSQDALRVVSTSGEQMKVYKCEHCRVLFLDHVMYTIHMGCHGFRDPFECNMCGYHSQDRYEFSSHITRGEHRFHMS

Compound | inhibition of IKZF1 HTRF signal [1] [%] | relative growth in counter assay (HEK293FT dCK*-only) [%] | relative growth recovery (HEK293FT dCK*-IKZF1) [%]
COc1ccc(/C=C/C(=O)/C=C(O)/C=C/c2ccc(OC)c(OC)c2)cc1OC [Dimethylcurcumin, ASC-J9] | -40.7 | -25.6 | -5.62
CC[C@@]1(O)C(=O)OCc2c1cc1n(c2=O)Cc2cc3cc(O)ccc3nc2-1 [10-Hydroxycamptothecin] | 38.4 | -34 | -13.2
CC(CN(C)C)CN1c2ccccc2Sc2ccccc21 (stereo unspecified) [trimeprazine] | 15.3 | 7.5 | -1.37
CCCCCCCCNC(C)C(O)c1ccc(SC(C)C)cc1 (stereo unspecified) | -32.8 | 7.28 | -0.84
COC(=O)C1=C(C)NC(C)=C(C(=O)OC/C=C/c2ccccc2)C1c1cccc([N+](=O)[O-])c1 (stereo unspecified) [Pranidipine] | 13.9 | -3.72 | -0.3
Oc1c(I)cc(Cl)c2cccnc12 | -2.15 | -3.3 | -3.28
CN(CC3)C[C@@H](O)[C@H]3[C@]1=C(OC(C4=CC=CC=C4Cl)=CC2=O)C2=C(O)C=C1O [alvocidib] | -30.5 | -35.2 | -12.5
O=c1[nH]c2ccccc2n1C1CCN(CCOc2ccccc2)CC1 [oxiperomide] | 23.7 | -11.6 | 2.25
O=c1[nH]c(=O)n([C@H]2C[C@H](O)[C@@H](CO)O2)cc1F | -24.3 | -31.1 | -9.89
O=C(O)c1cc([N+](=O)[O-])ccc1NCCCc1ccccc1 | -22.5 | -2.81 | -1.86
CSc1ccc2c(c1)C(N1CCN(C)CC1)Cc1ccccc1S2 (stereo unspecified) | -34.7 | -1.22 | -1.56
CC(CN(C)C)CN1c2ccccc2Sc2ccccc21 (stereo unspecified) | -50.1 | 1.07 | -2.14
COc1cc([C@@H]2c3cc4c(cc3[C@@H](O[C@@H]3O[C@@H]5CO[C@@H](C)O[C@H]5[C@H](O)[C@H]3O)[C@H]3COC(=O)C23)OCO4)cc(OC)c1O (stereo partly specified) [Etoposide] | -10.2 | -34.7 | -12.9
CNCCC(Oc1ccc(C(F)(F)F)cc1)c1ccccc1 (stereo unspecified) | -36.8 | 6.85 | 0.235
CC1(C)Oc2ccc(C#N)cc2[C@H](N(Cc2ncc[nH]2)c2ccc(Cl)cc2)[C@H]1O | -30.7 | -4.85 | 1.01
O=C1Nc2ccccc2/C1=C1/Nc2ccccc2/C1=N\O [indirubin-3-monoxime] | -16.5 | 4.61 | 1.19
NC(=O)c1nnn(Cc2cc(Cl)c(C(=O)c3ccc(Cl)cc3)c(Cl)c2)c1N [carboxyamidotriazole] | -49.1 | -4.77 | -2.6
CC(CCc1ccc(O)cc1)NCCc1ccc(O)c(O)c1 (stereo unspecified) [Dobutamine (hydrochloride)] | -39.6 | -8.05 | -1.22
Oc1cc(O)c2cc(O)c(-c3cc(O)c(O)c(O)c3)[o+]c2c1 [delphinidin] | 43.4 | -7.27 | -1.78

Compound | inhibition of IKZF1 HTRF signal [1] [%] | relative growth in counter assay (HEK293FT dCK*-only) [%] | relative growth recovery (HEK293FT dCK*-IKZF1) [%]
CC1=C(/C=C/C(C)=C/C=C/C(C)=C/C=C/C=C(C)/C=C/C=C(C)/C=C/C2=C(C)CCCC2(C)C)C(C)(C)CCC1 | -23.6 | -13.6 | -1.69
CC(C)(C)C1CCc2c(sc(NC(=O)c3ccco3)c2C(=O)O)C1 (stereo unspecified) | -23.8 | -8.81 | -0.515
S=C(NCc1ccc2c(c1)OCO2)N1CCN(c2ncnc3c2oc2ccccc23)CC1 [Amuvatinib (MP-470)] | -37.4 | -17.4 | -0.14
CNC(=O)c1cccc(-c2ccc3c(N4CCOC[C@@H]4C)nc(N4CCOC[C@@H]4C)nc3n2)c1 [Vistusertib (AZD2014)] | 69.4 | -33 | -12.9
COc1ccc(Cl)cc1C(=O)NCCc1ccc(S(=O)(=O)NC(=O)NC2CCCCC2)cc1 | -51.9 | -0.06 | 3.14
CCOC(=O)c1ccc(N)cc1 | 16.4 | -10.5 | -2.68
Cc1cc2nc3ccc(N(C)C)cc3[s+]c2cc1N | -22.7 | -34.5 | -13.5
COc1cc(NS(C)(=O)=O)ccc1Nc1c2ccccc2nc2ccccc12 | -14.1 | -35.1 | -13.2
CN(C)CCCN1c2ccccc2Sc2ccc(Cl)cc21 | -47.9 | -0.83 | -1.89
CCCSc1ccc2[nH]c(NC(=O)OC)nc2c1 | -15.2 | -32.2 | -11.2
O=C(O)c1ccc(/C=C2/SC(=S)N(c3cccc(C(F)(F)F)c3)C2=O)cc1 | -26.9 | -1.87 | -0.07
C[n+]1c2cc(N)ccc2cc2ccc(N)cc21.Nc1ccc2cc3ccc(N)cc3nc2c1 [Acriflavine hydrochloride] | 6.76 | -35.7 | -14
Nc1nc2c(ccc3ccccc32)s1 | -31 | 4.08 | 0.375
COC(=O)C1=C(C)NC(C)=C(C(=O)OC(C)(C)CN(C)CCC(c2ccccc2)c2ccccc2)C1c1cccc([N+](=O)[O-])c1 (stereo unspecified) [lercanidipine] | -5.35 | -6.01 | 1.64
C=C(NNC(=S)NNC(=S)Nc1ccccc1Cl)c1ccccn1 | 0.77 | -34.8 | -12.8
CCc1c2c(nc3ccc(OC(=O)N4CCC(N5CCCCC5)CC4)cc13)-c1cc3c(c(=O)n1C2)COC(=O)[C@]3(O)CC [irinotecan] | 41.6 | -35.4 | -13.9
O=C(O)c1cc(N=Nc2ccc(O)c(C(=O)O)c2)ccc1O [Olsalazine Na] | -197 | 1.54 | -1.08
Clc1ccc(C(Cn2ccnc2)OCc2csc3c(Cl)cccc23)c(Cl)c1 (stereo unspecified) [Sertaconazole] | -18.6 | 3.66 | 1.54
CC1(C)C(=O)N=C2C1=C(O)C(=O)c1ccccc12 | 80 | -34.8 | -12.4

Compound | inhibition of IKZF1 HTRF signal [1] [%] | relative growth in counter assay (HEK293FT dCK*-only) [%] | relative growth recovery (HEK293FT dCK*-IKZF1) [%]
COC(=O)/C=C/c1cc(O)ccc1O [erbstatin-analog] | -21.1 | -32.8 | -11.6
COCCOC(=O)C1=C(C)NC(C)=C(C(=O)OC(C)C)C1c1cccc([N+](=O)[O-])c1 (stereo unspecified) | -29.4 | -11.4 | 6.1
CC[C@H](CO)Nc1nc(NCc2ccc(-c3ccccn3)cc2)c2ncn(C(C)C)c2n1 | 8.26 | -34.5 | -12.2
CCC(=O)N1CCN(c2ccc(-n3c(=O)ccc4cnc5ccc(-c6cnc7ccccc7c6)cc5c43)cc2C(F)(F)F)CC1 [Torin 1] | 35.7 | -27.5 | -10.5
C/C=C(/C(=C/C)c1ccc(O)cc1)c1ccc(O)cc1 [dienestrol] | -24 | -2.14 | -1.6
CN1CCCC1CCOC(C)(c1ccccc1)c1ccc(Cl)cc1 (stereo unspecified) [Clemastine fumarate] | 11 | 6.63 | 5.08
CCn1c(=O)[nH]c2ccccc21 | -34.6 | -8.57 | 0.15
OC1=C(C[C@]([C@](CO)=O)(O)C[C@@H]4O[C@@]5([H])C[C@H](N)[C@H](O)[C@H](C)O5)C4=C(O)C3=C1C(C2=CC=CC(OC)=C2C3=O)=O [doxorubicin] | -9.64 | -35.2 | -13.8
c1ccc2c(c1)CCC[C@H]2Nc1nc2ccccc2[nH]1 | -34.6 | -1.81 | -0.405
CC[C@@]1(O)C(=O)OCc2c1cc1n(c2=O)Cc2cc3c(CN(C)C)c(O)ccc3nc2-1 [Topotecan (Hydrochloride)] | 1.64 | -36.8 | -15.9
Nc1c2ccccc2nc2ccccc12 | 58.6 | -34.8 | -14
COC(=O)c1c(C)[nH]c(C)c1C(=O)c1ccccc1Cc1ccccc1 | -37.4 | 36.9 | 66.8
CCc1ccc(OCc2ccccc2C(=O)Nc2ccc3nc(C)cc(N)c3c2)cc1 | 41.1 | -34.6 | -14.6
COc1cccc2c1C(=O)c1c(O)c3c(c(O)c1C2=O)C[C@@](O)(C(=O)CO)C[C@@H]3O[C@H]1C[C@H](N)[C@@H](O)[C@H](C)O1 [Epirubicin Hydrochloride] | 52.4 | -34.5 | -13.7
O=C(Nc1nc(-c2cc(Cl)cs2)c(N2CCN(C3CCCCC3)CC2)s1)c1cnc(N2CCC(C(=O)O)CC2)c(Cl)c1 [Avatrombopag] | -35.6 | -3.51 | 1.31
O=C(CCCCCCC(O)=NO)Nc1ccccc1 [Vorinostat] | -44.5 | -31.4 | -10.3
CN(C)c1ccc2c(c1)Sc1cc(N(C)C)ccc1N2.CS(=O)(=O)O [Leucomethylene blue (Mesylate)] | -24.1 | -19.7 | -10.3
CCCCC(F)(F)C(=O)CC[C@H]1[C@H](O)CC(=O)[C@@H]1CCCCCCC(=O)O [Lubiprostone] | -43.7 | -3.38 | -1.27
Nc1ncn([C@@H]2O[C@H](CO)C(O)C2O)c(=O)n1 (stereo partly specified) [Azacitidine] | -5.73 | 4.37 | -3.45
